# ± gives the standard deviation of the averaged measurements.
# Tests used:
# Assay in all cases: promoter activity interaction Z-score (Lux/OD deviation from empty-vector control); higher = stronger promoter induction by the compound
# [1] = system: E. coli BW25113 acrABp lux reporter
# Procedure, shortened: (§1)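 E. coli BW25113 (wild type or marA, soxS or rob deletion) carrying low-copy luxCDABE promoter reporters grew in 40 µl LB Lennox in 384-well plates at 37°C. Each compound was tested at four 1:2 dilutions in biological duplicates. OD600 and luminescence were read every 30 min for 12 h. Areas were taken over 0–8 h (wild type) or 1–9 h (mutants), and wells below 10% of median growth area were removed. The score is the Z-transformed residual of growth-normalised luminescence fitted against the empty-vector control.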
# [2] = system: E. coli BW25113 micFp lux reporter
# Procedure, shortened: as §1
# [3] = system: E. coli BW25113 ompFp lux reporter
# Procedure, shortened: as §1
# [4] = system: E. coli BW25113 robp lux reporter
# Procedure, shortened: as §1
# [5] = system: E. coli BW25113 soxSp lux reporter
# Procedure, shortened: as §1
# [6] = system: E. coli BW25113 tolCp lux reporter
# Procedure, shortened: as §1
# [7] = 17 µg/ml, genetic background: wild type
# [8] = 17 µg/ml, genetic background: ΔmarA
# [9] = 17 µg/ml, genetic background: Δrob
# [10] = 17 µg/ml, genetic background: ΔsoxS
# [11] = 34 µg/ml, genetic background: wild type
# [12] = 34 µg/ml, genetic background: ΔmarA
# [13] = 34 µg/ml, genetic background: Δrob
# [14] = 34 µg/ml, genetic background: ΔsoxS
# [15] = 68.1 µg/ml, genetic background: wild type
# [16] = 68.1 µg/ml, genetic background: ΔmarA
# [17] = 68.1 µg/ml, genetic background: Δrob
# [18] = 68.1 µg/ml, genetic background: ΔsoxS
# [19] = 136.2 µg/ml, genetic background: wild type
# [20] = 136.2 µg/ml, genetic background: ΔmarA
# [21] = 136.2 µg/ml, genetic background: Δrob
# [22] = 136.2 µg/ml, genetic background: ΔsoxS
smiles,measurement,setting,value
C[C@]12CC[C@@H]3c4ccc(O)cc4CC[C@H]3[C@@H]1CC[C@@H]2O [Estradiol],promoter activity interaction Z-score,[1]; [7],0.298 ± 0.0088
same,promoter activity interaction Z-score,[1]; [8],-0.217 ± 0.5
same,promoter activity interaction Z-score,[1]; [9],-0.138 ± 0.15
same,promoter activity interaction Z-score,[1]; [10],-0.335 ± 0.57
same,promoter activity interaction Z-score,[1]; [11],0.101 ± 0.01
same,promoter activity interaction Z-score,[1]; [12],0.101 ± 1.4
same,promoter activity interaction Z-score,[1]; [13],-0.0321 ± 0.063
same,promoter activity interaction Z-score,[1]; [14],-0.0568 ± 0.0019
same,promoter activity interaction Z-score,[1]; [15],-0.0194 ± 0.39
same,promoter activity interaction Z-score,[1]; [16],1.6 ± 0.16
same,promoter activity interaction Z-score,[1]; [17],-0.247 ± 0.35
same,promoter activity interaction Z-score,[1]; [18],-0.0269 ± 0.066
same,promoter activity interaction Z-score,[1]; [19],0.225 ± 0.041
same,promoter activity interaction Z-score,[1]; [20],-0.22 ± 0.31
same,promoter activity interaction Z-score,[1]; [21],-0.28 ± 0.4
same,promoter activity interaction Z-score,[1]; [22],0.453 ± 0.73
same,promoter activity interaction Z-score,[2]; [7],0.105 ± 0.31
same,promoter activity interaction Z-score,[2]; [8],-0.0854 ± 0.0072
same,promoter activity interaction Z-score,[2]; [9],-0.132 ± 0.0023
same,promoter activity interaction Z-score,[2]; [10],-0.254 ± 0.061
same,promoter activity interaction Z-score,[2]; [11],-0.221 ± 0.34
same,promoter activity interaction Z-score,[2]; [12],-0.0642 ± 0.01
same,promoter activity interaction Z-score,[2]; [13],-0.194 ± 0.16
same,promoter activity interaction Z-score,[2]; [14],0.292 ± 0.13
same,promoter activity interaction Z-score,[2]; [15],0.178 ± 0.23
same,promoter activity interaction Z-score,[2]; [16],0.0617 ± 0.15
same,promoter activity interaction Z-score,[2]; [17],-0.166 ± 0.3
same,promoter activity interaction Z-score,[2]; [18],0.179 ± 0.19
same,promoter activity interaction Z-score,[2]; [19],0.028 ± 0.51
same,promoter activity interaction Z-score,[2]; [20],0.118 ± 0.11
same,promoter activity interaction Z-score,[2]; [21],-0.079 ± 0.16
same,promoter activity interaction Z-score,[2]; [22],0.578 ± 0.0079
same,promoter activity interaction Z-score,[3]; [7],0.501 ± 0.11
same,promoter activity interaction Z-score,[3]; [8],-0.126 ± 0.37
same,promoter activity interaction Z-score,[3]; [9],-0.146 ± 0.11
same,promoter activity interaction Z-score,[3]; [10],0.0169 ± 0.25
same,promoter activity interaction Z-score,[3]; [11],-0.603 ± 0.43
same,promoter activity interaction Z-score,[3]; [12],-0.0141 ± 0.44
same,promoter activity interaction Z-score,[3]; [13],-0.554 ± 0.48
same,promoter activity interaction Z-score,[3]; [14],-0.0316 ± 0.18
same,promoter activity interaction Z-score,[3]; [15],-0.329 ± 0.44
same,promoter activity interaction Z-score,[3]; [16],0.821 ± 0.84
same,promoter activity interaction Z-score,[3]; [17],-0.486 ± 0.4
same,promoter activity interaction Z-score,[3]; [18],-0.581 ± 0.16
same,promoter activity interaction Z-score,[3]; [19],-0.397 ± 0.85
same,promoter activity interaction Z-score,[3]; [20],-0.336 ± 0.37
same,promoter activity interaction Z-score,[3]; [21],-0.534 ± 0.93
same,promoter activity interaction Z-score,[3]; [22],-0.638 ± 0.074
same,promoter activity interaction Z-score,[4]; [7],0.7215 ± 0.0031
same,promoter activity interaction Z-score,[4]; [8],0.25 ± 0.44
same,promoter activity interaction Z-score,[4]; [9],-0.0547 ± 0.13
same,promoter activity interaction Z-score,[4]; [10],0.453 ± 0.085
same,promoter activity interaction Z-score,[4]; [11],-0.0162 ± 0.89
same,promoter activity interaction Z-score,[4]; [12],-0.0102 ± 0.92
same,promoter activity interaction Z-score,[4]; [13],-0.0213 ± 0.28
same,promoter activity interaction Z-score,[4]; [14],0.926 ± 0.78
same,promoter activity interaction Z-score,[4]; [15],0.13 ± 0.81
same,promoter activity interaction Z-score,[4]; [16],1.9 ± 0.56
same,promoter activity interaction Z-score,[4]; [17],-0.509 ± 0.5
same,promoter activity interaction Z-score,[4]; [18],0.373 ± 0.42
same,promoter activity interaction Z-score,[4]; [19],0.104 ± 0.37
same,promoter activity interaction Z-score,[4]; [20],0.282 ± 0.21
same,promoter activity interaction Z-score,[4]; [21],-0.478 ± 0.3
same,promoter activity interaction Z-score,[4]; [22],0.863 ± 0.52
same,promoter activity interaction Z-score,[5]; [7],0.266 ± 0.12
same,promoter activity interaction Z-score,[5]; [8],0.0464 ± 0.17
same,promoter activity interaction Z-score,[5]; [9],-0.0494 ± 0.027
same,promoter activity interaction Z-score,[5]; [10],0.159 ± 0.028
same,promoter activity interaction Z-score,[5]; [11],-0.15 ± 0.012
same,promoter activity interaction Z-score,[5]; [12],0.102 ± 0.021
same,promoter activity interaction Z-score,[5]; [13],-0.334 ± 0.0093
same,promoter activity interaction Z-score,[5]; [14],0.0514 ± 0.057
same,promoter activity interaction Z-score,[5]; [15],-0.196 ± 0.013
same,promoter activity interaction Z-score,[5]; [16],0.057 ± 0.029
same,promoter activity interaction Z-score,[5]; [17],-0.104 ± 0.2
same,promoter activity interaction Z-score,[5]; [18],0.254 ± 0.52
same,promoter activity interaction Z-score,[5]; [19],-0.422 ± 0.035
same,promoter activity interaction Z-score,[5]; [20],-0.276 ± 0.077
same,promoter activity interaction Z-score,[5]; [21],-0.275 ± 0.2
same,promoter activity interaction Z-score,[5]; [22],-0.137 ± 0.099
same,promoter activity interaction Z-score,[6]; [7],0.895 ± 0.21
same,promoter activity interaction Z-score,[6]; [8],-0.343 ± 0.88
same,promoter activity interaction Z-score,[6]; [9],-0.103 ± 1
same,promoter activity interaction Z-score,[6]; [10],-0.491 ± 0.4
same,promoter activity interaction Z-score,[6]; [11],-0.0124 ± 0.71
same,promoter activity interaction Z-score,[6]; [12],-0.745 ± 0.26
same,promoter activity interaction Z-score,[6]; [13],-0.126 ± 1.3
same,promoter activity interaction Z-score,[6]; [14],0.321 ± 0.44
same,promoter activity interaction Z-score,[6]; [15],-0.293 ± 0.52
same,promoter activity interaction Z-score,[6]; [16],0.492 ± 0.095

# Reference: the supplement of paper PMC12282887
